Here are results for 20 compounds from PubChem BioAssay (NCI).

Assay [1] in a line: NCI Yeast Anticancer Drug Screen. Data for the rad50 strain (AID 155).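 Further: 0% = growth of vehicle-only cultures of the same strain.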 To be noted: S. cerevisiae rad50 strain growth inhibition; at 50.0 µM; hits give high values. The gist of the method:
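Relative growth inhibition (compound vs vehicle) was measured in yeast with a defined repair-gene alteration.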

The nature of assay [2]: NCI Yeast Anticancer Drug Screen. Data for the mec2-1 strain (AID 157). To be noted: S. cerevisiae mec2-1 strain, at 50.0 µM, hits give high values. A digest of the protocol:
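Strain: mec2-1 (DNA repair/cell cycle alteration). Compound exposure, then growth measured; inhibition expressed relative to vehicle.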

Assay [3] can be described thus: NCI Yeast Anticancer Drug Screen. Data for the sgs1 mgt1 strain (AID 161).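 Further: 0% = growth of cultures given vehicle only.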 To be noted: S. cerevisiae sgs1 mgt1 strain, at 50.0 µM, hits give high values. A digest of the protocol: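 Genetically altered yeast, compound exposure, growth inhibition relative to vehicle.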
A short description of assay [4]: NCI Yeast Anticancer Drug Screen. Data for the cln2 rad14 strain (AID 165).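 Further: 0% = growth equal to vehicle treated cultures.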 To be noted: S. cerevisiae cln2 rad14 strain, at 50.0 µM, hits give high values. A digest of the protocol: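 Compounds are applied to the cln2 rad14 yeast strain, and growth is then compared with that of vehicle-treated cultures to give inhibition.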
Assay [5] in a line: NCI Yeast Anticancer Drug Screen. Data for the bub3 strain (AID 167). The conditions noted are these: S. cerevisiae bub3 mutant strain, at 50.0 µM, hits give high values. The gist of the method: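 Screening used yeast with an engineered genetic alteration affecting cell cycle control. Compound-exposed cultures were compared with vehicle cultures, and reduced growth was taken as inhibition.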

Assay [6] is described as follows: NCI Yeast Anticancer Drug Screen. Data for the mlh1 rad18 strain (AID 175). To be noted: S. cerevisiae mlh1 rad18 strain growth inhibition; at 50.0 µM; hits give high values. A digest of the protocol:
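Read-out is yeast growth inhibition, calculated against vehicle-only controls. The compound was applied to a strain engineered with DNA damage repair alterations.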

Structures are written as SMILES. Compounds without any hit were thinned out: in the full panel of roughly 79,000, 15% have a hit. Unmarked numbers belong to inactive results. Activity calls are given as the source filed them. No stated cut-off is given here; in the data, active means growth inhibition above about 70%; inactive means the rest.

For the compound `C1CNCCNCCN1`, the growth inhibition in assay [1] was 7.65%; in assay [2] it was -1.05%; in assay [3], 10.1%; in assay [4], 21.1%; in assay [5] it was 25.5%; in assay [6] it was -4.3%.

Take `N#CC(C#N)=Cn1c(=S)[nH]c2ccc([N+](=O)[O-])cc21`: the growth inhibition in assay [1] was -13.4%; in assay [2], -19.6%; in assay [3], 2.75%; in assay [4], 20.8%; in assay [5] it was -9%; in assay [6], -4.55%.

On to `CN1C2CC(=O)CC1[C@@H]1OC(c3ccccc3)O[C@H]21` (stereo not given in full), for which the growth inhibition is 6.65% in assay [1]; -3.25% in assay [2]; -15.4% in assay [3]; 27.9% in assay [4]; 17.6% in assay [5]; 19.5% in assay [6].

On to `O=C(NC(=S)Nc1cccc(Cl)c1)c1ccccc1`, for which the growth inhibition was 15.9% in assay [1]; 26.5% in assay [2]; 33.3% in assay [3]; -7.3% in assay [4]; 46.2% in assay [5]; 12.4% in assay [6].

Take `O=C(Nc1nccs1)Nc1cc(F)ccc1F`: the growth inhibition is 5.7% in assay [1]; 42.5% in assay [2]; 21.5% in assay [3]; -13.2% in assay [4]; 36.6% in assay [5]; 8.35% in assay [6].

`O=C([O-])C[n+]1ccccc1/C=C/c1ccccc1`: the growth inhibition in assay [1] was -19.2%; in assay [2], 1.8%; in assay [3], -23.1%; in assay [4], -15.2%; in assay [5] it was -7.75%; in assay [6], -23.9%.

Take `CCOC(=O)C1(Br)C(c2ccccc2)NC(=O)N(C2OC(COC(=O)c3ccccc3)C(OC(=O)c3ccccc3)C2OC(=O)c2ccccc2)C1(C)Br` (stereo not given): the growth inhibition in assay [1] was -25.4%; in assay [2] it was -28.4%; in assay [3] it was -27.9%; in assay [4], 6.4%; in assay [5], 7%; in assay [6], -22.8%.

Regarding `O=c1[nH]c2c(Cl)cccc2c2ccccc12`, the growth inhibition is 40.5% in assay [1]; 18.9% in assay [2]; -7.45% in assay [3]; -18.1% in assay [4]; -17.9% in assay [5]; 14.3% in assay [6].

For the compound `CN1CCC(c2ccccc2)(c2ccccc2)C(O)C1` (stereo not given), the growth inhibition in assay [1] is 1.15%; in assay [2] it was -0.45%; in assay [3] it was 13.7%; in assay [4], 4.35%; in assay [5], 3.3%; in assay [6], 4.7%.

In the case of `CSC(=N\N=C(/C)c1ccc(Br)cc1)/N=C/N(C)C`, the growth inhibition in assay [1] is 46.2%; in assay [2], 23.2%; in assay [3], 55.5%; in assay [4], 19%; in assay [5], 28.1%; in assay [6], 31.7%.

`COc1ccccc1C(=O)N/N=C/c1ccc(O)cc1`: the growth inhibition was 0% in assay [1]; 22.6% in assay [2]; 15.3% in assay [3]; -2.7% in assay [4]; 16.6% in assay [5]; 19.9% in assay [6].

On to `CCOC(=O)c1ccccc1S(=O)(=O)c1ccccc1C(=O)OCC`, for which the growth inhibition in assay [1] was 1.4%; in assay [2], 16.9%; in assay [3], 9.85%; in assay [4], 11.2%; in assay [5] it was 5.2%; in assay [6] it was 10.4%.

For `C1C2CC3(CO3)C1C1OC21` (stereo not given), the growth inhibition was -39.4% in assay [1]; -13.8% in assay [2]; -26.1% in assay [3]; 3.85% in assay [4]; -22.2% in assay [5]; -10.8% in assay [6].

On to `O=CC(C(=O)c1ccccc1[N+](=O)[O-])c1ccccc1` (stereo not given), for which the growth inhibition was 9.6% in assay [1]; 5.7% in assay [2]; 15.9% in assay [3]; 15.8% in assay [4]; 13.7% in assay [5]; 13.4% in assay [6].

On to `O=c1oc2ccc(Cl)cc2c(=O)n1-c1cc(Cl)ccc1[N+](=O)[O-]`, for which the growth inhibition in assay [1] is -4.65%; in assay [2], -21%; in assay [3], -6.8%; in assay [4], -11.5%; in assay [5], 0.45%; in assay [6] it was 21.6%.

For the compound `O=C(Cc1cccc(CC(=O)c2ccccc2)n1)c1ccccc1`, the growth inhibition in assay [1] was 9.25%; in assay [2] it was -4.75%; in assay [3], 18.5%; in assay [4], -52.2%; in assay [5], -43%; in assay [6], 10.4%.

For the compound `O=C(CCc1ccccc1Cl)CC(=O)CC(O)(c1ccccc1)c1ccccc1`, the growth inhibition is 68% in assay [1]; 57.5% in assay [2]; 70.5% (active) in assay [3]; 42.2% in assay [4]; 39.4% in assay [5]; 61.9% in assay [6].

Turning to `CSc1nc(NC2OC(CO)C(O)C(O)C2O)c(I)c(=O)n1C` (stereo not given), the growth inhibition was 3.15% in assay [1]; 1.85% in assay [2]; -5.3% in assay [3]; -6.25% in assay [4]; -1.75% in assay [5]; 27.7% in assay [6].

Take `Nc1ccc(N2N=C(N3CCCC3)CC2=O)cc1`: the growth inhibition in assay [1] is -26.6%; in assay [2], -48.8%; in assay [3], -10.8%; in assay [4], 1.2%; in assay [5], -12.7%; in assay [6], -23.4%.

Turning to `Nc1ncnc2c1nnn2C1CCC(CP(=O)(O)O)C1` (stereo not given), the growth inhibition in assay [1] is 8.05%; in assay [2] it was 4.45%; in assay [3], -4.65%; in assay [4], 17.9%; in assay [5], 7.3%; in assay [6], 21.6%.
